Screening data (PubChem BioAssay)
Only some compounds are listed: those with a hit (about 5.7% of all), similar ones and a draw of the others.
ssDAF-12 act: activators of S. stercoralis DAF-12 nuclear receptor. hit rate 1% among 370,000. AID 652126. HEK293 ssDAF-12/GRIP1 lit1-tk-luc reporter, luminescence; % of 3 µM dafachronic acid response. activation, % at 6.8 µM;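 active means activation above the mean over all tested compounds plus 3 SD, cut at about 0.9% in these data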
AHR activator: human AHR activation. P35869. AHR-responsive luciferase reporter cells, luminescence. activation, % at 5 µM. hit rate 2.5% among 320,000; in the data active means activation above about 47%
Target sequence (P35869 whole entry, looked up): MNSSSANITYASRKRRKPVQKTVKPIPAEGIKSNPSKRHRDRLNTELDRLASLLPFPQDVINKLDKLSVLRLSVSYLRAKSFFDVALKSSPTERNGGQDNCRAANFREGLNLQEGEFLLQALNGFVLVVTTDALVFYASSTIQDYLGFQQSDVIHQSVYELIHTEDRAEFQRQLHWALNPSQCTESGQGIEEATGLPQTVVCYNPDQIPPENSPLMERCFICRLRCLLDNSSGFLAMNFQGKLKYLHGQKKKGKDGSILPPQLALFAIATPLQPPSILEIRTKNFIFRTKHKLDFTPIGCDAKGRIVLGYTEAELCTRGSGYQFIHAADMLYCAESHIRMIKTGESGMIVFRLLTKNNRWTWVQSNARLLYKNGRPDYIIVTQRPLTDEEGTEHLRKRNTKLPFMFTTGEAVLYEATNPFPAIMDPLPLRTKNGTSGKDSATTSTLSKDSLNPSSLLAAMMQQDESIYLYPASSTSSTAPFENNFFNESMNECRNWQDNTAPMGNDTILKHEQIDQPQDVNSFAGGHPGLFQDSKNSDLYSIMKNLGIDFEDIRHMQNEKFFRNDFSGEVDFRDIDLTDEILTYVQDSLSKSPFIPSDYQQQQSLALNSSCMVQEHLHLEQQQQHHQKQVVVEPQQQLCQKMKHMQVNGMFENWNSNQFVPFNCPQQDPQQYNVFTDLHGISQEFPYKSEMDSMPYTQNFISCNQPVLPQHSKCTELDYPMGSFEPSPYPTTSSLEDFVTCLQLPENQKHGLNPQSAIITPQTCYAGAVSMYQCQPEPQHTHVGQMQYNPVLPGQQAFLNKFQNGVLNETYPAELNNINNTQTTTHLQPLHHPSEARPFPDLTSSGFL
DAX1 inh-1: inhibitors of DAX1 repression of SF-1 activated StAR promoter; hit rate 1.1% among 370,000; AID 652010; HEK293T StAR-luciferase reporter, SF-1/DAX-1 repression relief; inhibition, % at 6.8 µM;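 active means inhibition above the mean over all tested compounds plus 3 SD, cut at about 3.6% in these data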;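 further: higher inhibition means more luminescence from relief of DAX-1 repression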
hcDAF12 agonist: activators of H. contortus DAF-12 nuclear receptor; HEK293 hcDAF-12 lit1-tk-luc reporter, luminescence; 0% DMSO, 100% Δ7-dafachronic acid; activation, % at 6.8 µM; hit rate 1.4% among 370,000;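 active means activation above the mean of all tested compounds plus 3 SD, cut at about 5.5% in these data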
DAX1 inh-2: NR0B1 (DAX1) inhibition | hit rate 0.99% among 340,000 | HEK293 Gal4-DAX1 luciferase reporter, luminescence | P51843 | AID 504766 | inhibition, % at 6.75 µM;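 active means inhibition above the mean over all tested compounds plus 3 SD, cut at about 4.2% in these data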;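 further: inhibition shows as a rise in luminescence from relieved DAX1 repression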
hgDAF12 agonist: agonists of H. glycines DAF-12 nuclear receptor; HEK293 GAL4-hgDAF12 UAS-luciferase reporter, agonist luminescence; normalized to butyrate control; activation, % at 6.8 µM; hit rate 1.8% among 370,000;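 active means activation above a cutoff set at the mean of all screened compounds plus 3 SD, cut at about 10% in these data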
AHR act confirm: human AHR activation, confirmation | shares compounds with AHR activator | human cells, AHR-responsive luciferase reporter, luminescence | activation, % at 9 µM | hit rate 87% among 2,300 | AID 2845; in the data active means activation above about 49%;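 further: HepG2 hepatoma cells carrying a DRE-driven firefly luciferase reporter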
PXR act counter: activates human PXR in AHR activator counter-screen; activation, % at 11.6 µM; cell-based PXR reporter, luciferase luminescence; shares compounds with AHR activator; AID 434939; hit rate 88% among 2,300; in the data active means activation above about 11%;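 further: human hepatoma DPX-2 cells expressing full-length human PXR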
Hits are given with their value; - = inactive; . = no result given.

SMILES | ssDAF-12 act | AHR activator | DAX1 inh-1 | hcDAF12 agonist | DAX1 inh-2 | hgDAF12 agonist | AHR act confirm | PXR act counter
CCOCCN(C(=O)COC)c1cccc(OC)c1 | - | - | - | - | - | - | . | .
Cc1nnc(SCC(=O)Nc2ccccc2NC(=O)CSc2nnc(C)s2)s1 | - | - | - | - | - | - | . | .
O=C(NNC(=O)c1sccc1-n1cccc1)c1ccc(F)cc1 | - | 112.4 | - | - | - | - | - | -
COc1ccc(OC)c(NC(=O)c2cccnc2)c1 | - | - | - | - | - | - | . | .
CC(C)C(c1nnnn1C1CCCCC1)N1CCc2ccccc21 (centres undefined) | - | - | - | - | - | - | . | .
C/C(=C\C(=O)c1ccc(C)o1)Nc1ccc2c(c1)OCO2 | - | - | - | - | - | - | . | .
COc1ccc2c(c1)c(/C=N/Nc1nc3ccccc3[nH]1)c(C)n2C | - | 97.8 | - | - | - | - | 62.8 | 40.4
CCOC(=O)Nc1nnc(-c2ccccc2OC)s1 | - | 98 | - | 5.8 | - | - | 125 | 29
CCc1noc(N)c1C(=O)Nc1ccc(F)c(Cl)c1 | - | 80 | - | - | - | - | 109 | 12
Cc1ccc(S(=O)(=O)Nc2ccc(NC(=O)c3cccs3)cc2)cc1 | - | - | - | - | - | - | . | .
CC(=O)c1c(N2CCCC2)[nH]c(-c2ccccc2)nc1=S | - | - | - | - | - | - | . | .
NC(=S)Nc1ccccc1Br | - | - | - | - | - | - | . | .
CCCCc1cc2c(c(NC(C)=O)n1)c(=O)oc1ccccc12 | . | 94 | . | . | . | . | 99 | .
Cc1ccc(CS(=O)(=O)c2cn(CC(=O)N3CCOCC3)c3ccccc23)cc1 | - | - | - | - | - | - | . | .
O=C(/C=C/c1ccc(Cl)cc1Cl)NC(=S)Nc1ccc(CN2CCOCC2)cc1 | - | 105 | - | - | - | - | - | 83
Cc1ccc(N2C(=O)CC(c3c[nH]c4ccccc34)C2=O)cc1 (centres undefined) | - | - | - | - | - | - | . | .
C=C(C)COc1ccc(-c2[nH]ncc2Oc2ccccc2OC)c(O)c1 | - | 98 | - | - | - | - | 55 | 66
Cn1ccnc1SCc1nc2c(cnn2-c2ccccc2)c(=O)[nH]1 | - | 81.6 | - | - | - | - | 84.6 | 16.0
c1ccc(OCc2nnc(SCc3nc4ccccc4[nH]3)n2-c2ccccc2)cc1 | - | . | - | - | . | - | . | .
CCN(CC)S(=O)(=O)c1cccc(C(=O)OCC(=O)Nc2ccc3c(c2)c2ccccc2n3CC)c1 | - | 83.1 | - | - | - | - | 80.3 | 32.8
Cn1cncc1C#Cc1c(C=O)n(C)c2ccccc12 | - | 114 | - | - | - | - | 109 | 23
CCOC(=O)N1CCN(C(=O)c2cccc(S(=O)(=O)Nc3ccc(OC)cc3)c2)CC1 | - | - | - | - | - | - | . | .
CCn1c2ccccc2c2cc(NC(=O)CSc3nnc(C4CC4)n3Cc3ccco3)ccc21 | - | 112 | - | - | - | - | 56 | 171
O=C(/C=C/Nc1ccc(F)cc1F)c1ccc(Br)cc1 | - | 90 | - | - | . | - | 90 | 12
Cc1cc(NC(=O)NC(=O)c2cccc(OC(F)(F)C(F)F)c2)n[nH]1 | - | 157 | - | - | - | - | 104 | 17
SMILES | ssDAF-12 act | AHR activator | DAX1 inh-1 | hcDAF12 agonist | DAX1 inh-2 | hgDAF12 agonist | AHR act confirm | PXR act counter
CCOC(=O)C1=C[C@]2(CC)CCCN3CCc4c(n1c1ccccc41)[C@@H]32 | - | - | - | - | - | - | . | .
O=C1c2ccccc2C(=O)N1CCC1=CCCCC1 | - | 103 | - | - | - | - | 121 | 17
Cc1nc(C)c(C(=O)N/N=C/c2cn(C)c3ccccc23)s1 | - | 97 | - | - | - | - | 63 | 23
O=C(COc1ccc(Cl)cc1Cl)NNC(=S)NC(=O)c1ccco1 | - | - | - | - | - | - | . | .
Cc1sc(NC(=O)/C=C/c2ccco2)c(C(=O)O)c1C | - | - | - | - | - | - | . | .
COCc1ccc(CN2CCC(C(=O)Nc3cccc(-c4cscn4)c3)CC2)o1 | - | - | - | - | - | - | . | .
O=C(N/N=C/c1c[nH]c2ccccc12)c1cc(Cl)ccc1O | 1.6 | 148 | - | - | - | - | 113 | -
O=c1c2ccccc2nc(COc2ccccc2)n1/N=C/c1cn[nH]c1-c1ccccc1 | - | - | - | - | - | - | . | .
O=[N+]([O-])c1ccc(N/N=C\c2ccccc2OCc2ccccc2)cc1 | - | 85 | - | - | - | - | 62 | 46
COc1ccc(CCNC(=O)c2cc(-c3ccncc3)nc3c(Cl)cccc23)cc1OC | - | - | - | - | - | - | . | .
ONC(=Nc1ccc(Cl)cc1)c1ccc(Cl)cc1 | - | 117 | - | - | - | - | 115 | 12
COc1ccc(C2c3c(noc3C)CC(C)(O)C2C(C)=O)cc1 (centres undefined) | - | - | - | - | - | - | . | .
CCCCCCNC(=O)O[C@H]1C[C@H](C(=O)OC)[C@H](C(=O)OC)C2CN(S(=O)(=O)c3ccc(C)cc3)C[C@@]21O (some centres undefined) | - | . | - | - | - | - | . | .
COc1ccc(-c2[nH]c(-c3cc(OC)c4c(c3)OCO4)nc2-c2ccccc2)cc1 | - | 107 | - | - | - | - | 54 | 57
O=C(Nc1ccc(C(F)(F)F)cc1)c1ccc2nc[nH]c2c1 | - | 106 | - | - | - | - | 98 | 10
O=C1CN(C(=O)/C=C/c2cccc(Cl)c2)c2ccccc2N1 | - | - | - | - | - | - | . | .
Cc1cc(C)nc(N/N=C/c2ccccc2)n1 | . | - | . | . | - | . | . | .
C=CCNC(=S)N/N=C(\C)c1ccc(-n2ccnc2)cc1 | - | 89 | - | - | - | - | 106 | 19
Cc1ccccc1NP(=O)(c1ccccc1)c1nc2ccccc2s1 (centres undefined) | - | - | - | - | - | - | . | .
O=C(Nc1ccc(-c2csc(Nc3ccc(Cl)cc3)n2)cc1)c1cc([N+](=O)[O-])cc(C(F)(F)F)c1 | - | - | - | - | - | - | . | .
CCc1ccc2c(c1)C(c1ccncc1)=NNC(c1ccccc1)=N2 | - | - | - | - | - | - | . | .
O=C(Nc1cccc(-c2csc(Nc3ccc(Cl)cc3)n2)c1)c1ccccc1 | - | 93 | - | - | - | - | 95 | 22
CCn1c2ccccc2c2cc(Nc3cc(C)nc4ncnn34)ccc21 | - | 132 | 3.6 | - | - | - | 89 | 90
CC(=O)Nc1cccc(-c2cnc(NC(C)=O)cn2)c1 | - | . | - | - | . | - | . | .
COc1cccc(-n2c(SCC(=O)NCCC3=CCCCC3)nc3n[nH]c(C)c3c2=N)c1 | - | 82 | - | - | . | - | 91 | 161
